Measles CPE: compounds protecting cells from measles virus cytopathic effect, primary screen, measles RdRp inhibitor project, single point, MLSMR library, absorbance. protection (pct of control), % at 4 µM. Measles virus-infected cells, CPE protection. AID 841, 2007. 1.5% of 140,000 active; in the data active means protection mostly above about 24%, no sharp cut-off; inactive means mostly below about 26%
CYP2C9 activ: human CYP2C9 activators, primary screen, biochemical, luminescence; Cytochrome P450 2C9 (Homo sapiens), P11712; recombinant CYP2C9, luciferin-H conversion; active compounds read high; factor 1 = untreated enzyme, 0 = blocked; activation factor at 5 µM; 1.4% of 96,000 active; AID 1024, 2008;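 active means activation factor of 2 or more for CYP2C9 at a 5 µM dose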
Target sequence (P11712 whole entry, looked up): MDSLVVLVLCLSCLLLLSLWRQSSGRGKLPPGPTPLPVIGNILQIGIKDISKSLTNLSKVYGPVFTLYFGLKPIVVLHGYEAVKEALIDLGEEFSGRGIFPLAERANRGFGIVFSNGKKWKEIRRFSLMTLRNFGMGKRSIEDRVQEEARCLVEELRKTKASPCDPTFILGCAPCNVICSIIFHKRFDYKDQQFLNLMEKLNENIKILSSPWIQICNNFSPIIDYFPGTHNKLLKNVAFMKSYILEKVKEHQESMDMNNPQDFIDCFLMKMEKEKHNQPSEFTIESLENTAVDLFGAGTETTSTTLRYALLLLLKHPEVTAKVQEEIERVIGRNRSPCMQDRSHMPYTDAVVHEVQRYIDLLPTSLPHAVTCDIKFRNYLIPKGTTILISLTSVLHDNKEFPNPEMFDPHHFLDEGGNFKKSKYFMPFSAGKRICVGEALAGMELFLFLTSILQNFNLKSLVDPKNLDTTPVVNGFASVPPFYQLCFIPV
CYP2C19 activ: human CYP2C19 activators, primary screen, biochemical, luminescence. Cytochrome P450 2C19 (Homo sapiens), P33261. recombinant CYP2C19, luciferin-H EGE luminescence; active compounds read high; 0 = fully inhibited enzyme, 1 = untreated enzyme. activation factor at 5 µM. 96,000 tested, under 10 active. AID 1025, 2008;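 active means activation factor of at least 2 at 5 µM in the primary screen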
CYP2C9 inhib: blockers of cytochrome P450 2C9 activity – biochemical, luminescence, ADME assay, primary screen; 20% of 96,000 active; inhibition, % at 5 µM; CYP2C9 Supersomes, luciferin-H conversion; P11712;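 active means blocking of liver enzyme CYP2C9 beyond about 50% at 5 µM, limit read from the data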
CYP2C19 inh: blockers of cytochrome P450 2C19 activity – biochemical, luminescence, ADME assay, primary screen. 21% of 96,000 active. CYP2C19 Supersomes, luciferin-H EGE luminescence, 30 min. inhibition, % at 5 µM. AID 778, 2007. P33261;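 active means CYP2C19 inhibition above a set limit at 5 µM in the primary screen, cut at about 50% in these data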
Hits are given with their value; n = inactive; x = no result shown. In the library only some 22% were active in any assay of this set; here they are far more common.

SMILES	Measles CPE	CYP2C9 activ	CYP2C19 activ	CYP2C9 inhib	CYP2C19 inh
CCN1CCc2c(C#N)c(N3CCCCC3)nc(N3CCOCC3)c2C1	n	n	n	68	n
Cn1c(Cl)c(/C=N/OC(=O)c2ccc(Cl)cc2)c2ccccc21	n	2.1	n	n	n
CCC(=O)Nc1cc(C(=O)OCC(=O)c2ccccc2Cl)ccc1C	n	2.1	n	n	n
Oc1ccc(CNC2CCCCC2)cc1	n	n	n	n	n
COc1ccc(S(=O)(=O)N(C)CC(=O)Nc2ccccc2C(F)(F)F)cc1OC	n	n	n	n	76.1
COc1ccc(CNC(=O)CN(Cc2ccccc2)S(=O)(=O)c2ccc(Cl)cc2)cc1	n	n	n	96	100
C=CCn1c(SCc2nc(N)nc(N3CCCCC3)n2)nnc1-c1ccco1	n	n	n	n	58.8
O=C(Nc1ccc(NC(=O)C2CC2)nc1)c1ccco1	n	n	n	n	n
COc1ccc(/C=C/C(=O)N(C(C)C)C(C)C)cc1Br	n	n	n	n	60
Cc1ccc(Nc2nc(NCCCN3CCOCC3)nc(N)c2[N+](=O)[O-])cc1C	n	x	x	x	x
COc1ccc(C(=O)NCC2CCCO2)cc1 (stereo unspecified)	n	x	x	x	x
Cc1ccc(-n2c(N)c(-c3nc4ccccc4n3C)sc2=S)cc1	n	n	n	n	n
Cn1c(NCC2CCCO2)nc2c1c(=O)n(Cc1ccccc1)c(=O)n2C (stereo unspecified)	n	n	n	n	n
COc1ccccc1CCNC(=O)CCn1c(=O)oc2ccccc21	n	n	n	n	82.6
CC(C)Sc1cc(N2CCOCC2)nc(-c2ccccc2)n1	n	x	x	x	x
COC(=O)c1cc(NC(=O)Cn2c(=O)cnc3ccccc32)cc(C(=O)OC)c1	n	n	n	89	n
Nc1nc(-c2cccc(NS(=O)(=O)c3ccccc3)c2)cs1	n	n	n	95	99
COc1cc(O)oc1C=Nc1ccccc1	n	n	n	n	n
COc1ccc(NS(=O)(=O)c2ccc(C)c(NC(=O)NC3CCCCC3)c2)cc1	n	x	x	x	x
Cc1cc2c(C)ccc(C)c2nc1SCC(=O)c1cccs1	n	n	n	55	n
Cc1ccc(NS(=O)(=O)c2ccccc2)c2c1CC(C)(C)O2	n	2	n	n	65.7
COCCNC(=O)C1CC(c2ccccc2[N+](=O)[O-])=NO1 (stereo unspecified)	n	n	n	n	n
Cc1ccc(SCCNC(=O)c2ccc(C)c(S(=O)(=O)Nc3ccccc3C)c2)cc1	n	n	n	68.2	66.9
COc1ccc(-c2oc(NC(C)=O)c(C#N)c2-c2ccc(OC)cc2)cc1	n	n	n	72.2	57.4
CCCCSc1nnc(-c2c[nH]c3ccccc23)n1C	n	n	n	n	56
SMILES	Measles CPE	CYP2C9 activ	CYP2C19 activ	CYP2C9 inhib	CYP2C19 inh
CCOC(=O)C1=C(C)NC2=C(C(=O)CCC2)C1c1cn(Cc2ccc(Cl)cc2Cl)nc1-c1ccccc1 (stereo unspecified)	n	n	n	83	51
CC(NC(=O)NC1CCCCC1)C(c1cccs1)N1CCN(Cc2ccccc2)CC1 (stereo unspecified)	n	n	n	54	n
COc1cc(C2C(C(=O)N3CCOCC3)=C(C)NC3=C2C(=O)CCC3)ccc1OC(C)=O (stereo unspecified)	n	n	n	n	n
O=C(O)c1ccc(S(=O)(=O)Cc2ccccc2)cc1	n	n	n	n	n
COc1ccc(NC(=O)C(=O)NCc2ccncc2)c(OC)c1	n	n	n	70	57
Cc1[nH]c2ccccc2c1C(=O)Cn1c(=O)oc2ccccc21	n	n	n	58	62
O=C(CN1CCSC1=NCc1ccccc1)c1ccc(Cl)c(Cl)c1	n	x	x	x	x
COc1ccc(-n2nc(C(=O)Nc3ccc4c(c3)OCO4)c3ccccc3c2=O)c(OC)c1	n	n	n	n	n
O=C(COC(=O)Cc1ccsc1)NC1CCCCCC1	n	n	n	n	73.8
C=CCn1c(N)c(C(=O)OCCC)c2nc3ccccc3nc21	n	n	n	69.4	77.3
CCCCn1c(=O)c2c(c3ccccc31)OCC(=O)N2	x	n	n	n	n
Cc1onc(-c2ccccc2Cl)c1C(=O)N1C=CC(C(F)(F)Cl)=NCC1	n	n	n	n	56
O=C(c1cc2sccc2n1Cc1ccccc1)N1CCCc2ccccc21	n	n	n	95	88
Cc1cc(C)c2nc(N3CCC(C(=O)N4CCN(C(=O)c5ccco5)CC4)CC3)sc2c1	n	n	n	51.9	52.1
Cc1nc(N2CCOCC2)c(C#N)c2c1COC(C)(C)C2	n	x	x	x	x
Cc1ccc(S(=O)(=O)N2CCCC2C(=O)Nc2nccs2)cc1 (stereo unspecified)	n	n	n	61	60
Cc1ccc(S(=O)(=O)N2CCN(c3ccc([N+](=O)[O-])c(NCCN4CCOCC4)c3)CC2)cc1	n	x	x	x	x
CCC(C)Oc1cccc(C(=O)Nc2ccccc2N2CCOCC2)c1 (stereo unspecified)	n	n	n	73.1	67.9
CC1CCN(S(=O)(=O)c2ccc3c(c2)c(=O)c(C(=O)NC2CCCC2)cn3C)CC1	n	n	n	n	n
COC(=O)c1cc(NCc2ccccc2F)ccc1N1CCOCC1	n	n	n	54.9	86.9
CC1CCN(C(=S)Nc2ccc(F)cc2)CC1	n	x	x	x	x
CCN(CC)S(=O)(=O)c1ccc2c(c1)nc(SCC(N)=O)n2-c1ccc(OC)cc1	n	n	n	n	n
Cc1ccc(SC/C(O)=C(\C#N)c2nc3ccccc3n2C)cc1	n	n	n	50	n
CCCCOc1cccc(C(=O)NC(=S)Nc2cccc(C(F)(F)F)c2)c1	n	x	x	x	x
CCOCC(=O)Nc1nc2ccccc2s1	n	x	x	x	x
SMILES	Measles CPE	CYP2C9 activ	CYP2C19 activ	CYP2C9 inhib	CYP2C19 inh
CCOC(=O)CCCNC(=O)COC(=O)c1ccc(O)cc1	n	2.6	n	n	n
CC(NC(=O)c1ccncc1)C(C)(C)C (stereo unspecified)	n	n	n	n	n
O=C(Nc1ccc2c(c1)oc1ccc(S(=O)(=O)N3CCCC3)cc12)C1CC1	n	n	n	53	n
O=C(c1cn(CC(=O)N2CCCC2)c2ccccc12)C1CCCCC1	x	n	n	50	54
Cc1ccc(S(=O)(=O)N2CCOCC2)c(C)c1-n1cnnn1	n	3	n	n	n
CC1=C(C(N)=O)C(c2ccccn2)n2nc(SCc3ccccc3)nc2N1 (stereo unspecified)	n	x	x	x	x
Nc1nnc(N2CCCCCC2)s1	n	x	x	x	x
Cc1cccc(NC(=S)N/N=C/c2ccc([N+](=O)[O-])s2)c1	n	n	n	n	n
Cc1ccc(C(=O)Oc2cccc(NC(=O)c3ccccc3)c2)cc1C	n	x	x	x	x
Cc1ccc(C)c(N(C(=O)CS(=O)CC(=O)Nc2ccc3c(c2)OCO3)C(C)C(=O)NC2CCCC2)c1 (stereo unspecified)	n	x	x	x	x
CC(C)OC(=O)CC(=O)CSc1nc2c(cc1C#N)CCCCC2	n	n	n	87.4	72.9

Screening data from PubChem.
